Reference: the supplement of paper PMC10981050
“And” between values parts separate entries of the source, which are not always exact repeats. Equal values may be shown once. Where a name gives a salt, the structure may show the parent alone.

Legend:
Experiment in all cases: cell viability relative to vehicle control; higher = less cytotoxic
Conditions in all cases: 10 µM
[1] = test system: K562
Method in brief: (§1)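 After removal of identity-inconsistent compounds, the Selleck bioactive, kinase and epigenetic probe libraries were screened on CRISPR-edited mutant clones and isogenic wild-type clones of four leukaemia lines. Plates were 384-well, each well holding 2000 cells in 50 µL medium and receiving a single 10 µM acoustically dispensed dose. CellTiter-Glo luminescence was read 48 h later, after the supernatant was taken off. Genedata Screener was used to express viability as percent of the on-plate vehicle control.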

[2] = test system: MARIMO
Method in brief: as §1

[3] = test system: MOLM14
Method in brief: as §1

[4] = test system: OCI-AML2
Method in brief: as §1

Compound | cell viability ([1]; SRSF2 genotype: SRSF2 P95H/wt) | cell viability ([1]; SRSF2 genotype: SRSF2 wt/wt) [%] | cell viability ([2]; SRSF2 genotype: SRSF2 P95H/wt) [%] | cell viability ([2]; SRSF2 genotype: SRSF2 wt/wt) [%] | cell viability ([3]; SRSF2 genotype: SRSF2 P95H/wt) [%] | cell viability ([3]; SRSF2 genotype: SRSF2 wt/wt) [%] | cell viability ([4]; SRSF2 genotype: P95H/wt) [%] | cell viability ([4]; SRSF2 genotype: wt/wt) [%]
CO[C@H]1C[C@H](O[C@H]2[C@H](C)O[C@@H](O[C@@H]3/C(C)=C/C[C@@H]4C[C@@H](C[C@]5(C=C[C@H](C)[C@@H](C6CCCCC6)O5)O4)OC(=O)[C@@H]4C=C(C)[C@@H](O)[C@H]5OC/C(=C\C=C\[C@@H]3C)[C@]54O)C[C@@H]2OC)O[C@@H](C)[C@@H]1O [Doramectin] | 33% and 39.8% | 37.1 | 36.8 | 29.4 | 24.6 | 29.9 | 15.3 | 17.3
COc1cc2ncnc(Nc3ccc(Oc4ccccc4)cc3C)c2cc1OC | 68% and 80.2% | 79.3 | 81.1 | 66 | 37.5 | 29.9 | 45.6 | 43
CC[C@H]1OC(=O)[C@H](C)[C@@H](O[C@H]2C[C@@](C)(OC)[C@@H](O)[C@H](C)O2)[C@H](C)[C@@H](O[C@@H]2O[C@H](C)C[C@H](N(C)C)[C@H]2O)[C@](C)(O)C[C@@H](C)C(=O)[C@H](C)[C@@H](O)[C@]1(C)O [Erythromycin] | 99.5% and 99.1% | 97.1 | 101 | 98.2 | 104 | 99.6 | 106 | 103
CCN(CC)CCOC(=O)C(c1ccccc1)c1ccccc1 [Adiphenine HCl] | 97.9% and 89.7% | 85.9 | 85.1 | 96.3 | 89 | 94.3 | 92.4 | 81.1
O=C(O)c1c[nH]c2ccccc12 [Indole-3-carboxylic acid] | 103% and 92% | 100 | 97.8 | 110 | 94.3 | 101 | 92.3 | 114
CN(C)c1ccc(C(=C2C=CC(=[N+](C)C)C=C2)c2ccc(N(C)C)cc2)cc1 [Crystal violet] | 0.3% and 0.45% | 1.14 | 0.76 | 1.04 | 0.09 | 0.09 | 0.06 | 0.11
O=C(c1ccc(Oc2ccccc2)cc1Cl)c1c[nH]c2ncnc(N[C@@H]3CC[C@@H](CO)OC3)c12 | 9.11% and 19% | 14.3 | 23.1 | 22.1 | 12.6 | 17 | 13.4 | 16.1
O=C(/C=C/N1C[C@H]2C[C@@H]1CN2c1ccccn1)c1ccccc1O | 93.1% and 98% | 97.1 | 95.5 | 96.5 | 102 | 99.2 | 104 | 105
O=C(/C=C/c1ccc(O)cc1)C1=C(O)[C@](O)([C@@H]2O[C@H](CO)[C@@H](O)[C@H](O)[C@H]2O)C(O)=C(/C=C2/C(=O)C(C(=O)/C=C/c3ccc(O)cc3)=C(O)[C@@](O)([C@@H]3O[C@H](CO)[C@@H](O)[C@H](O)[C@H]3O)C2=O)C1=O [Safflower Yellow] | 97.2% and 89.1% | 90.4 | 91.5 | 98.8 | 90.4 | 94.9 | 97.7 | 90.5
